Results published in PubChem BioAssay (NCATS).
Inconclusive results are not listed. Active and inactive are the calls of the source. Unless noted, calls come from the whole dose curve; as a rule, active = well fitted curve in the direction sought with a large enough effect; inconclusive = small, poorly fitted or top-dose-only effect, or another doubt; inactive = no such curve, though single readings can be large; an effect the other way counts as inactive or inconclusive.

Experiments:
[1] = target: Cytochrome P450 3A4 (Homo sapiens) (UniProt P08684); assay: qHTS Assay for Inhibitors and Substrates of Cytochrome P450 3A4 (AID 884); note: potency is the fitted concentration of half-maximal effect; nearly all actives have a fitted effect of over 50% in size
Sequence of Cytochrome P450 3A4 (Homo sapiens) (P08684 whole entry, looked up): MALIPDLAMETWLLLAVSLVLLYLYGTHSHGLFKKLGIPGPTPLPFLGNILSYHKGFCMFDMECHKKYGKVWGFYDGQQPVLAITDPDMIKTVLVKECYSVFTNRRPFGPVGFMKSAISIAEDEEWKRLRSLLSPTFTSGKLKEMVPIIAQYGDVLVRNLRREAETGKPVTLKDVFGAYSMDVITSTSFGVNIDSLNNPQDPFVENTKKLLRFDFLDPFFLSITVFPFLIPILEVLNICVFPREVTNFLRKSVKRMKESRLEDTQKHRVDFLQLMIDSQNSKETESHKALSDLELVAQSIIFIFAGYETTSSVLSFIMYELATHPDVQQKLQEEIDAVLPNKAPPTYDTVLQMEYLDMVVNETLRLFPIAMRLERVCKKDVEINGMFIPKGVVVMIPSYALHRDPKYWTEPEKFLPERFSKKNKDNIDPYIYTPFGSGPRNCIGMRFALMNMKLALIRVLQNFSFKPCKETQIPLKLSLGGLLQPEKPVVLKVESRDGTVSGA
In short: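 Luminescent readout of luciferin produced by CYP3A4 (20 nM) dealkylation of Luciferin-PPXE, 25 uM (its KM). NADPH-driven reaction ran 60 min at RT after 10 min compound preincubation; data scaled to 57 uM ketoconazole as 100% inhibition.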

[2] = target: Cytochrome P450 3A4 (Homo sapiens) (UniProt P08684); assay: qHTS Assay for Activators of Cytochrome P450 3A4 (AID 885); note: nearly all actives have a fitted effect of over 65% in size
In short: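 Using 20nM recombinant human CYP3A4 in potassium phosphate (200mM), substrate Luciferin-PPXE at 25uM, luminescent luciferin detection followed a 60-min RT NADPH reaction; data scaled to 57 uM ketoconazole.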

[3] = Confirmation and Secondary Assay for Modulators of Hemoglobin Beta Chain Splicing at IVS2 654 locus (AID 910);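 note: per-well total GFP intensity by laser scanning cytometry after 2-day treatment; % of control where 0% means no effect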
In short: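 HeLa cells stably carrying EGFP interrupted by mutant beta-globin IVS2-654 intron (CMV-driven) were treated with compound for 2 days at 37C; corrected splicing was scored as total peak GFP intensity per well (488 nm excitation, 500-520 nm emission).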

[4] = Confirmation and Secondary Assay for Modulators of Hemoglobin Beta Chain Splicing at IVS2 705 locus (AID 930);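 note: HeLa cells stably expressing the EGFP-705 splicing reporter; GFP fluorescence per well restored by corrected splicing of the IVS2-705 intron in EGFP; % of control where 0% means no effect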
In short: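 Stable HeLa line with EGFP disrupted by mutant beta-globin intron 2 (705). Overnight attachment, then 2 days of compound at 37C, 5% CO2. Signal: peak GFP intensity summed over objects 5-250 µm.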

[5] = qHTS Assay for Lipid Storage Modulators (AID 1519; calls by dose curve; for activity change, negative = inhibition: % is set by controls: 0 for no effect and ±100 for the full control effect); settings: Drosophila S3 cells, BODIPY lipid droplet/cell ratio, laser cytometry, cells loaded with oleic acid
In short: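 Cells seeded at 5,000 per well were treated with compounds over a concentration series and loaded with oleic acid (400 uM, as added). Lipid droplet fluorescence (488 nm excitation, 500-530 nm channel) was read by laser-scanning cytometry and normalized to 20 uM Triacsin C.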

[6] = target: Cytochrome P450 2C9 (Homo sapiens) (UniProt P11712); assay: qHTS Assay for Inhibitors and Substrates of Cytochrome P450 2C9 (AID 883); note: potency is the fitted concentration of half-maximal effect; nearly all actives have a fitted effect of over 60% in size
Sequence of Cytochrome P450 2C9 (Homo sapiens) (P11712 whole entry, looked up): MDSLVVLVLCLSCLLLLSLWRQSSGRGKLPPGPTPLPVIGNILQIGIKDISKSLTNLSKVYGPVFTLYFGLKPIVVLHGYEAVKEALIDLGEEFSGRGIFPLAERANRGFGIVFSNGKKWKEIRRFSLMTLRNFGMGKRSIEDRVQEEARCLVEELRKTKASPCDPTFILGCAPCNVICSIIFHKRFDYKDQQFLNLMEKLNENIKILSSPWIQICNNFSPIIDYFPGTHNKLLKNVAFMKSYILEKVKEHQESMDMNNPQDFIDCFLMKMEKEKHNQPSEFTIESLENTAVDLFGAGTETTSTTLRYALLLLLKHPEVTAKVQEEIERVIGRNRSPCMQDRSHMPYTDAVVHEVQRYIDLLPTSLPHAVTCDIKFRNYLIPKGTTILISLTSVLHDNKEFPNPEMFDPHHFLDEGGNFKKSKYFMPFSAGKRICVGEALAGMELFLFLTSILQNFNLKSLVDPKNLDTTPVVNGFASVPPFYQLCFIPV
In short: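 A luminogenic readout tracked human CYP2C9 (10nM) converting deoxyluciferin (100uM, at KM) in 25mM KPO4 during 60 min at 37C with regenerated NADPH. Values normalized to 57uM sulphaphenazole as complete inhibition.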

[7] = measured here: cell count channel max response
[8] = measured here: lipid channel max response

SMILES	Potency [1]	Potency [2]	Potency [3]	Potency [4]	activity change, negative = inhibition ([5]; at 57.5 µM (top of the series))	max response [5, 7] [%]	max response [5, 8] [%]	Potency [6]	activity change, negative = inhibition ([5]; at 25.7 µM (top of the series))
CC1(C)C(=O)C=C[C@@]2(C)C1CC(O)[C@]1(C)C2CC[C@@]2(C)C(c3ccoc3)OC(=O)C3O[C@]312 (some centres undefined)	3.98 µM (active)	inactive	inactive	inactive	-4.48% (inactive)	13.8	11.5	–	–
CC1(C)C(=O)C=C[C@@]2(C)C1=C(O)C(=O)[C@@]1(C)C2CC[C@@]2(C)C(c3ccoc3)C[C@H]3O[C@@]321 (some centres undefined)	0.501 µM (active)	inactive	inactive	inactive	0.256% (inactive)	0.732	3.61	–	–
COc1cc(CNC(=O)CCCC/C=C\C(C)C)ccc1O	–	inactive	–	–	–	-15.8	-21	3.98 µM (active)	-6.95% (inactive)
